Values joined by “and” are separate entries in the source; they are usually repeats but may differ in a detail not shown here. Equal entries are not always repeated. Screen size: about 420,000 compounds; about 64,000 (15%) were called active. Inconclusive results (about 27%) are left out. Calls follow the shape of the dose curve; as a rule, active = well fitted inhibition curve with a large enough effect; inconclusive = small, poorly fitted or top-dose-only effect; inactive = flat fitted curve, though single readings scatter. Not all results are given here. A call without a number means that no potency is given here. Peptide text beside a SMILES is read from it. * marks the point of attachment. Bz = O=C(c1ccccc1)*
assay: qHTS for Inhibitors of human tyrosyl-DNA phosphodiesterase 1 (TDP1): qHTS in cells in absence of CPT; conditions: DT40 Tdp1-/- hTDP1 cells, no CPT, ATP luminescence, 48 h; activity change, negative = growth inhibition: at 46.2 µM (top of the series); also: nearly all actives have a fitted effect of over 55% in size
Summary of the method: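 Chicken DT40 Tdp1-/- cells complemented with human TDP1, screened without camptothecin (DMSO vehicle only), 400 cells/well. Compounds pin-transferred, cells incubated at 37 °C for at least 48 hr. Growth read as ATP-dependent luminescence (CellTiter-Glo, 30 min at RT).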
Potency is read from the fitted curve at half-maximal effect.

Compound | Potency
CCC(=O)Nc1ccccc1N1CCN(S(C)(=O)=O)CC1 | inactive
COc1ccc(NC(=O)c2ccc3oc(=O)c(S(=O)(=O)c4ccc(F)cc4)cc3c2)c(OC)c1 | inactive
COCCn1c(CCC(=O)Nc2cc(C)ccc2C)nc2cccnc21 | inactive
C1CC1Cc1noc(CN2CCN(CC3CC3)CC2)n1 | inactive
COc1ccc(C(=O)NCc2ccc(C)cc2)cc1S(=O)(=O)N1CCCC1 | inactive
Cc1ccc(S(=O)(=O)NC[C@H]2O[C@@H](n3cnc4c(N)ncnc43)[C@H](O)[C@@H]2O)s1 | inactive
Cn1c(=O)n(C)c2cc(S(=O)(=O)Nc3ccc(F)cc3)ccc21 | 20.6 µM (active)
CCOC(=O)C1CCN(c2c(Nc3cc(C)cc(C)c3)c(=O)c2=O)CC1 | 16.4 µM (active)
CCCCc1ccc(NC(=S)N2CCCC(CO)C2)cc1 (configuration not stated) | inactive
CC(=O)Nc1ccccc1C(=O)C(=O)Nc1ccc(F)cc1 | inactive
CCn1cc(/C=C(\NC(=O)c2ccc(C)cc2)C(=O)NCCN2CCOCC2)c2ccccc21 | inactive
COc1ccc(CCNC(=O)c2ccccc2-c2ccccc2C(=O)O)cc1OC | inactive
C#CCOCCOCCOCCNc1nc(N2CCN(C(=O)C([C@@H](C)CC)n3cc(C(N)COC(=O)C(F)(F)F)nn3)CC2)nc(N2CCN(C(=O)[C@H](Cc3ccc(O)cc3)n3cc(C(N)[C@H](C)CC)nn3)CC2)n1 (some centres not stated) | inactive
Nc1c(N(CCCO)C(=O)C2CCCC2)c(=O)[nH]c(=O)n1Cc1ccccc1 | inactive
Nc1ncnc2c1ncn2[C@@H]1O[C@H](CNC(=O)[C@H](N)Cc2cccnc2)[C@@H](O)[C@H]1O | inactive
NC1=NC(=O)C2(COC(c3ccccc3Cl)OC2)S1 (configuration not stated) | inactive
Cc1ccc(SCC2=NNC(=O)C2)cc1 | inactive
O=C1c2cccc3cccc(c23)N1CN1CCN(c2ccccn2)CC1 | inactive
O=C(CCN1C(=O)c2ccccc2C1=O)Nc1cccc(F)c1 | inactive
O=C(NCc1ccco1)c1nc2ncccn2n1 | inactive
O=C(Nc1c[nH]c(=O)[nH]c1=O)OCc1ccccc1 | inactive
CCCCCc1ccc(-c2ccc(OCC)cc2)nc1 | inactive

Compound | Potency
Cc1ccc(C(=O)c2c(NC(=O)c3ccccc3)sc(C)c2C)cc1 | 23.1 µM (active)
O=C(Nc1ccc(N2CCOCC2)nc1)c1c(F)cccc1F | inactive
COc1cccc(CC2(CO)CCN(Cc3cnc(-c4cccc(C)c4)nc3)CC2)c1 | 20.6 µM (active)
Cc1ccc(N(C(=O)Cc2cccs2)C(C(=O)NCC2CCCO2)c2ccncc2)cc1 (configuration not stated) | inactive
Cc1cccc2cc(CN(Cc3nnnn3Cc3ccccc3)C3CCCC3)c(=O)[nH]c12 | 12.6 µM (active)
O=C(CSc1ncn[nH]1)Nc1nsc(-c2ccccc2)n1 | inactive
COc1ccc(CCNC(=O)NS(=O)(=O)c2ccc(C)cc2)cc1OC | inactive
Cc1ccc(OCCCC(=O)Nc2ccc(N3CCOCC3)cc2)cc1 | inactive
CN(c1ccccc1)S(=O)(=O)c1ccc(C(=O)NCc2cccnc2)cc1 | inactive
COc1ccc(CCNC(=O)CSc2nnc(CNC(=O)c3cccs3)o2)cc1OC | inactive
COc1cc(/C=N\NC(=O)CNC(=O)c2cccc([N+](=O)[O-])c2)ccc1O | inactive
CCN(CC(=O)Nc1ccc(S(=O)(=O)N2CCCC2)cc1)CC(=O)Nc1cccc(OC)c1 | inactive
CC(=O)Oc1ccc(C(C)=O)c2c1OCCO2 | inactive
Cc1ccc(-c2noc(CSc3nnc(-c4ccncc4)n3-c3ccc(F)cc3)n2)cc1 | 18.4 µM (active)
CSc1ccccc1C(=O)NCc1ccccc1 | inactive
CCOC(=O)CSC1=C(C#N)C(c2sccc2C)CC(=O)N1 (configuration not stated) | 3.55 µM (active)
Oc1c(Br)cccc1/C=N/Nc1c(F)c(F)c(F)c(F)c1F | 20.6 µM (active)
CCS(=O)(=O)N1CCC(N2CCN(c3ccccc3)CC2)CC1 | inactive
S=c1[nH]nc(-c2cccnc2)n1/N=C/C(Cl)=C\c1ccccc1 | 23.1 µM (active)
COc1ccc(NS(=O)(=O)c2cc(NC(=O)/C=C/c3cc(OC)c(OC)c(OC)c3)ccc2N2CCCCC2)cc1 | inactive
CCCNCc1cc(OCC)c(OCC(=O)Nc2ccccc2)cc1Br | inactive
Cc1cccc(C)c1NC(=O)CS(=O)CC(=O)N1CCN(c2ccccc2)CC1 (configuration not stated) | inactive

Compound | Potency
Cc1ccsc1C1C(C#N)=C(N)OC2=C1C(=O)CC(C)(C)C2 (configuration not stated) | inactive
CSCCC(NC(=O)c1ccc(Cl)cc1Cl)C(=O)NNC(=O)c1csc(N2CCOCC2)n1 (configuration not stated) | inactive
O=C(c1ccc(Cl)c(S(=O)(=O)N2CCCCCC2)c1)N1CCN(c2ccc(O)cc2)CC1 | inactive
Cc1ccc2c(c1)N(CC(=O)NCCCN1CCCCC1)C(=O)c1cccnc1O2 | inactive
CCN(CC(=O)NCCc1ccccc1)S(=O)(=O)c1ccccc1 | inactive
CCOc1ccc(N(CC(=O)NCC2CCCO2)S(=O)(=O)c2ccc(C)cc2)cc1 (configuration not stated) | inactive
O=C1CC2(CCCCC2)Oc2ccc(OCC(=O)N3CCOCC3)cc21 | inactive
O=C1OCCC1=COCCCCOC=C1CCOC1=O | inactive
Cc1cc2c(cc1S(=O)(=O)CCC(=O)NCc1ccccc1)OCC(=O)N2 | inactive
Cn1nccc1C(=O)NC1CCCc2c1cnn2-c1ccccc1F (configuration not stated) | 2.06 µM (active)
COc1ccccc1C(=O)N[C@@H]1c2ccccc2C2(CCN(C(=O)c3csnn3)CC2)[C@H]1OC | inactive
CC(=O)Nc1ccc(-c2csc(NC(=O)Nc3ccccc3)n2)cc1 | 1.16 µM (active)
COC(=O)c1ccccc1NC(=O)CN(Cc1ccc(Cl)cc1)S(C)(=O)=O | inactive
C=CCNc1cnn(-c2ccc(C)cc2)c(=O)c1Cl | inactive
CN1C(=O)CC(N2CCN(c3ccccn3)CC2)C1=O (configuration not stated) | inactive
O=c1cc(CO)oc(C(Nc2cccc([N+](=O)[O-])c2)c2ccccn2)c1O (configuration not stated) | inactive
N#Cc1ccc(-c2cccs2)nc1SCc1ccc(Br)cc1 | inactive
CCOC(=O)c1ccc(NC(=O)c2c(NCc3ccccc3)[nH]c(=O)[nH]c2=O)cc1 | inactive
CCCC(C)C(=O)OCC(=O)Nc1c(Br)cc(C)cc1Br (configuration not stated) | inactive
Cc1ccc(-c2csc(NC(=O)C3=COCCO3)n2)cc1C | 4.11 µM (active)
CCCNC(=O)c1cc2c(c(-c3cccc(-c4ccc(C#N)cc4)c3)n1)[C@@H](CCO)N(C(=O)CC)C2 | 18.4 µM (active)
CCN(C(=O)COC(=O)c1ccccc1O)c1cccc2ccccc12 | inactive

Compound | Potency
COc1ccc(-c2nc(CCNC(=O)c3ccc(Br)o3)cs2)cc1 | 20.6 µM (active) and 18.4 µM (active)
CC[C@]12c3[nH]c4ccc(Cl)cc4c3CCN1C(=O)[C@@H](CC(=O)NCCCOC)C[C@@H]2C(=O)N1CCN(C(=O)C2CC2)CC1 | inactive
Cc1ccc(CN(C(=O)COc2ccc(Cl)cc2C)C2CCS(=O)(=O)C2)o1 (configuration not stated) | 23.1 µM (active)
Cc1ccc2[nH]cc(CCNC(=O)c3ccc([N+](=O)[O-])cc3)c2c1 | inactive
COc1ccc(C(=O)c2c(C)c(CCC#N)n3ccccc23)c(OC)c1 | 20.6 µM (active)
CN1CCN(Cc2nc3c(c(=O)n(C)c(=O)n3C)n2Cc2cccc3ccccc23)CC1 | inactive
O=C(COC(=O)CC1CC2CCC1C2)NC(=O)NC1CCCC1 (configuration not stated) | inactive
C(=N\n1cnnc1)/c1cccnc1 | inactive
O=C(O)C1CCN(S(=O)(=O)N2CCOCC2)CC1 | inactive
CCOc1cc(N2CCOCC2)c(OCC)cc1NC(=O)c1cc(C)nc2ccccc12 | 14.6 µM (active)
O=C(NC(Cc1ccccc1)C(=O)N1CCCC1C(=O)O)c1ccccc1 (stereo not drawn) (Bz-Phe-Pro-OH; configuration not given here) | inactive
CCc1ccc(-n2c(SCc3cc(=O)n4cc(Br)ccc4n3)nc3[nH]ncc3c2=O)cc1 | 20.6 µM (active)
O=C(CN(C(=O)c1csnn1)c1ccc(Br)cc1)NC1CCCC1 | inactive
Cc1oc2ncn(CC(C)C)c(=O)c2c1C(=O)N1CCN(c2ccccc2F)CC1 | inactive
O=C(Nc1ccc(-n2cccn2)cc1)C1CCN(Cc2ccsc2)CC1 | inactive
CCn1c2ccccc2c2nnc(SCC(=O)O)nc21 | inactive
CCn1c(SCc2cccc(C(=O)O)c2)nnc1-c1ccc(Cl)cc1 | inactive
CCOc1ccc(NC(=O)c2ccc(NC(=O)COC(=O)c3ccc(NC(=O)CC#N)cc3)cc2)cc1 | inactive
Cc1cc(NC(=O)CC(C)C)cc(-c2nc3ncccc3o2)c1O | inactive
Cc1ccc(N(CC(=O)NCC2CCCO2)C(=O)CNS(=O)(=O)c2ccc(Cl)cc2)cc1 (configuration not stated) | inactive
O=C(Cc1ccccc1)Nc1ccc(NC(=O)c2cccnc2)cc1 | inactive
O=C(CCN1CCN(c2ccccc2)CC1)NNC(=S)Nc1ccccc1 | inactive

Compound | Potency
COc1ccc(-n2nc(C(=O)NCCc3ccc(Cl)cc3)c3c4ccccc4n(C)c3c2=O)cc1Cl | 13 µM (active)
COc1ccc(NC(=O)C2CCCN(S(=O)(=O)c3cccc4cccnc34)C2)cc1OC (configuration not stated) | inactive
CC1CCN(S(=O)(=O)c2ccc3[nH]c(=O)ccc3c2)CC1 | inactive
Cc1ccc(-c2nnn(CC(=O)N(CCO)C(C(=O)NC(C)(C)C)c3ccncc3)n2)cc1 (configuration not stated) | inactive
O=C(COc1nc2ccccc2nc1N1CCOCC1)NCC(F)(F)F | inactive
CC(C)CN(C(=O)c1cccc(S(=O)(=O)N2CCCCC2)c1)C1CCS(=O)(=O)C1 (configuration not stated) | inactive
COc1ccccc1/C=N/Nc1nc(C)c(C(C)=O)s1 | inactive
CCOC(=O)c1ccccc1NC(=O)COC(=O)CCC(=O)N1CCOCC1 | inactive
COc1ccccc1C1SCCN1C(=O)c1ccc([N+](=O)[O-])cc1 (configuration not stated) | inactive
C/C(=N/NS(=O)(=O)c1ccccc1)c1ccc(NC(=O)C(F)(F)F)cc1 | inactive
Cc1cc(C)nc(-n2nc(C)cc2NC(=O)c2ccc(F)cc2F)n1 | 6.51 µM (active)
C=C(C)CSc1nnc(-c2ccc(C)cc2)n1N | inactive
C[n+]1cc(-c2ccccc2)oc1-c1ccccc1 | inactive
CCN1C(=O)c2ccccc2Sc2ccc(NC(=O)Cc3ccc(OC)cc3)cc21 | inactive
O=C(CNCCC1=CCCCC1)Nc1ccccc1N1CCCCCC1 | 23.1 µM (active)
COC(=O)c1ccc(NC(=O)c2cc(Cl)ccc2OC)cc1 | inactive
N#CC1(NC(=O)COC(=O)Cc2n[nH]c(=O)c3ccccc23)CCCCC1 | inactive
COc1cc(OC)cc(C(=O)Nc2ncc3c(n2)CC(C)(C)CC3=O)c1 | inactive
Cc1csc2nc(COc3ccc(NC(=O)COc4ccccc4)cc3)cc(=O)n12 | inactive
